# This is one part of a sample in which the strongest signals are shown more often than they occur.
# B1: Vd2LysM (Verticillium dahliae) (protein)
# chain: YRRTCSHTGKGEGWYIIRRGDNFNAVAADFCTSTNVLTEWNHISTITDNMVNTKIKVPCRWNAGKQRDCLKDQKSSNGWYHIVSGDELKDIAYDFCTTSGSLAGMNGISNPDYIKANTDIVVPCSWN
# How the values were obtained:
# Assay in all cases: glycan array binding signal (z-score within array); higher = stronger binding
# Settings in all cases: glycan notation: IUPAC condensed, linker removed
# [1] = target: Fuc(a1-2)Gal(b1-3)GalNAc(a1-3)[Fuc(a1-2)]Gal(b1-4)Glc
# How it was run: (§1)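 Glycan array data were curated from 3228 arrays in the Consortium for Functional Glycomics database and kept only where the protein sequence was available. Glycan names were converted to IUPAC-condensed notation, and columns mapping to the same glycan were averaged. The binding signal is a within-array Z-score, averaged across arrays of the same protein sequence at different concentrations or buffers and across linkers. Negative Z-scores can be read as non-binding.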
# Fuc(a1-2)Gal(b1-3)GlcNAc = target: Fuc(a1-2)Gal(b1-3)GlcNAc
# How it was run: as §1
# [2] = target: Fuc(a1-2)Gal(b1-3)GlcNAc(b1-3)GalNAc
# How it was run: as §1
# [3] = target: Fuc(a1-2)Gal(b1-4)GlcNAc(b1-3)Gal(b1-4)GlcNAc
# How it was run: as §1
# [4] = target: Fuc(a1-2)Gal(b1-4)[Fuc(a1-3)]GlcNAc(b1-2)[Fuc(a1-2)Gal(b1-4)[Fuc(a1-3)]GlcNAc(b1-4)]Man(a1-3)[Fuc(a1-2)Gal(b1-4)[Fuc(a1-3)]GlcNAc(b1-2)Man(a1-6)]Man(b1-4)GlcNAc(b1-4)GlcNAc
# How it was run: as §1
# [5] = target: Fuc(a1-2)[Gal(a1-3)]Gal(b1-4)GlcNAc(b1-2)Man(a1-3)[Fuc(a1-2)[Gal(a1-3)]Gal(b1-4)GlcNAc(b1-2)Man(a1-6)]Man(b1-4)GlcNAc(b1-4)GlcNAc
# How it was run: as §1
# [6] = target: Fuc(a1-2)[GalNAc(a1-3)]Gal(b1-4)[Fuc(a1-3)]GlcNAc(b1-3)GalNAc
# How it was run: as §1
# [7] = target: Fuc(a1-3)[Gal3S(b1-4)]GlcNAc
# How it was run: as §1
# [8] = target: Gal(a1-3)Gal(b1-3)GlcNAc(b1-2)Man
# How it was run: as §1
# Gal(a1-3)Gal(b1-4)GlcNAc = target: Gal(a1-3)Gal(b1-4)GlcNAc
# How it was run: as §1
# [9] = target: Gal(a1-3)Gal(b1-4)GlcNAc(b1-2)Man(a1-3)[Gal(a1-3)Gal(b1-4)GlcNAc(b1-2)Man(a1-6)]Man(b1-4)GlcNAc(b1-4)GlcNAc
# How it was run: as §1
# Gal(b1-3)GlcNAc = target: Gal(b1-3)GlcNAc
# How it was run: as §1
# [10] = target: Gal(b1-3)GlcNAc(b1-3)Gal(b1-3)GlcNAc
# How it was run: as §1
# [11] = target: Gal(b1-3)GlcNAc(b1-3)Gal(b1-4)GlcNAc(b1-2)Man(a1-3)[Gal(b1-3)GlcNAc(b1-3)Gal(b1-4)GlcNAc(b1-2)Man(a1-6)]Man(b1-4)GlcNAc(b1-4)GlcNAc
# How it was run: as §1
# [12] = target: Gal(b1-3)GlcNAc(b1-3)Gal(b1-4)GlcNAc(b1-2)[Gal(b1-3)GlcNAc(b1-3)Gal(b1-4)GlcNAc(b1-6)]Man(a1-6)[Gal(b1-3)GlcNAc(b1-3)Gal(b1-4)GlcNAc(b1-2)Man(a1-3)]Man(b1-4)GlcNAc(b1-4)[Fuc(a1-6)]GlcNAc
# How it was run: as §1
# [13] = target: Gal(b1-3)GlcNAc(b1-3)Gal(b1-4)GlcNAc(b1-3)Gal(b1-4)GlcNAc(b1-2)[Gal(b1-3)GlcNAc(b1-3)Gal(b1-4)GlcNAc(b1-3)Gal(b1-4)GlcNAc(b1-6)]Man(a1-6)[Gal(b1-3)GlcNAc(b1-3)Gal(b1-4)GlcNAc(b1-3)Gal(b1-4)GlcNAc(b1-2)Man(a1-3)]Man(b1-4)GlcNAc(b1-4)[Fuc(a1-6)]GlcNAc
# How it was run: as §1
# [14] = target: Gal(b1-3)[Fuc(a1-4)]GlcNAc(b1-2)Man(a1-3)[Gal(b1-3)[Fuc(a1-4)]GlcNAc(b1-2)Man(a1-6)]Man(b1-4)GlcNAc(b1-4)[Fuc(a1-6)]GlcNAc
# How it was run: as §1
# Gal(b1-4)Glc = target: Gal(b1-4)Glc
# How it was run: as §1
# [15] = target: Gal(b1-4)GlcNAc(b1-2)Man(a1-3)[Gal(b1-4)GlcNAc(b1-2)Man(a1-6)]Man(b1-4)GlcNAc(b1-4)GlcNAc
# How it was run: as §1
# [16] = target: Gal(b1-4)GlcNAc(b1-3)Gal(b1-3)GalNAc
# How it was run: as §1
# [17] = target: Gal(b1-4)GlcNAc(b1-3)Gal(b1-4)GlcNAc(b1-2)[Gal(b1-4)GlcNAc(b1-3)Gal(b1-4)GlcNAc(b1-6)]Man(a1-6)[Gal(b1-4)GlcNAc(b1-3)Gal(b1-4)GlcNAc(b1-2)Man(a1-3)]Man(b1-4)GlcNAc(b1-4)[Fuc(a1-6)]GlcNAc
# How it was run: as §1
# Gal3S(b1-3)GalNAc = target: Gal3S(b1-3)GalNAc
# How it was run: as §1
# [18] = target: GalNAc(a1-3)GalNAc(b1-3)Gal(a1-4)Gal(b1-4)GlcNAc
# How it was run: as §1
# Glc(b1-6)Glc = target: Glc(b1-6)Glc
# How it was run: as §1
# [19] = target: GlcNAc(b1-2)[GlcNAc(b1-4)]Man(a1-3)[GlcNAc(b1-4)][GlcNAc(b1-2)Man(a1-6)]Man(b1-4)GlcNAc(b1-4)GlcNAc
# How it was run: as §1
# [20] = target: GlcNAc(b1-2)[GlcNAc(b1-4)]Man(a1-3)[GlcNAc(b1-4)][GlcNAc(b1-2)[GlcNAc(b1-6)]Man(a1-6)]Man(b1-4)GlcNAc(b1-4)[Fuc(a1-6)]GlcNAc
# How it was run: as §1
# [21] = target: GlcNAc(b1-3)Gal(b1-4)GlcNAc(b1-2)[GlcNAc(b1-3)Gal(b1-4)GlcNAc(b1-6)]Man(a1-6)[GlcNAc(b1-3)Gal(b1-4)GlcNAc(b1-2)Man(a1-3)]Man(b1-4)GlcNAc(b1-4)GlcNAc
# How it was run: as §1
# [22] = target: GlcNAc(b1-3)Gal(b1-4)GlcNAc(b1-3)GalNAc
# How it was run: as §1
# [23] = target: GlcNAc(b1-4)Gal(b1-4)GlcNAc
# How it was run: as §1
# [24] = target: GlcNAc(b1-4)GlcNAc(b1-4)GlcNAc(b1-4)GlcNAc(b1-4)GlcNAc
# How it was run: as §1
# [25] = target: GlcNAc(b1-4)GlcNAc(b1-4)GlcNAc(b1-4)GlcNAc(b1-4)GlcNAc(b1-4)GlcNAc
# How it was run: as §1
# Kdn(a2-3)Gal(b1-3)GalNAc = target: Kdn(a2-3)Gal(b1-3)GalNAc
# How it was run: as §1
# [26] = target: Man(a1-2)Man(a1-3)[Man(a1-2)Man(a1-6)]Man(a1-6)[Man(a1-2)Man(a1-2)Man(a1-3)]Man(b1-4)GlcNAc(b1-4)GlcNAc
# How it was run: as §1
# MurNAc(b1-4)GlcNAc = target: MurNAc(b1-4)GlcNAc
# How it was run: as §1
# Neu5Ac(a2-3)Gal(b1-4)Glc = target: Neu5Ac(a2-3)Gal(b1-4)Glc
# How it was run: as §1
# [27] = target: Neu5Ac(a2-3)Gal(b1-4)GlcNAc(b1-2)Man
# How it was run: as §1
# [28] = target: Neu5Ac(a2-3)Gal(b1-4)GlcNAc(b1-2)Man(a1-3)[Neu5Ac(a2-3)Gal(b1-4)GlcNAc(b1-2)Man(a1-6)]Man(b1-4)GlcNAc(b1-4)[Fuc(a1-6)]GlcNAc
# How it was run: as §1
# [29] = target: Neu5Ac(a2-3)Gal(b1-4)GlcNAc(b1-3)Gal
# How it was run: as §1
# [30] = target: Neu5Ac(a2-3)Gal(b1-4)GlcNAc(b1-3)Gal(b1-4)GlcNAc(b1-3)Gal(b1-4)GlcNAc(b1-2)Man(a1-3)[Neu5Ac(a2-3)Gal(b1-4)GlcNAc(b1-3)Gal(b1-4)GlcNAc(b1-3)Gal(b1-4)GlcNAc(b1-2)Man(a1-6)]GalNAc
# How it was run: as §1
# [31] = target: Neu5Ac(a2-3)Gal(b1-4)GlcNAc(b1-3)Gal(b1-4)[Fuc(a1-3)]GlcNAc
# How it was run: as §1
# [32] = target: Neu5Ac(a2-3)Gal(b1-4)[Fuc(a1-3)]GlcNAc(b1-3)Gal(b1-4)GlcNAc
# How it was run: as §1
# Neu5Ac(a2-3)GalNAc = target: Neu5Ac(a2-3)GalNAc
# How it was run: as §1
# [33] = target: Neu5Ac(a2-6)Gal(b1-4)GlcNAc(b1-2)Man(a1-3)[GlcNAc(b1-4)][Neu5Ac(a2-6)Gal(b1-4)GlcNAc(b1-2)Man(a1-6)]Man(b1-4)GlcNAc(b1-4)GlcNAc
# How it was run: as §1
# [34] = target: Neu5Ac(a2-6)Gal(b1-4)GlcNAc(b1-2)Man(a1-3)[Man(a1-6)]Man(b1-4)GlcNAc(b1-4)GlcNAc
# How it was run: as §1
# [35] = target: Neu5Ac(a2-6)GlcNAc(b1-4)GlcNAc
# How it was run: as §1
# [36] = target: Neu5Ac(a2-8)Neu5Ac(a2-3)[Gal(b1-3)GalNAc(b1-4)]Gal(b1-4)Glc
# How it was run: as §1
# [37] = target: Neu5Ac(a2-8)Neu5Ac(a2-8)Neu5Ac(a2-8)Neu5Ac(a2-3)[GalNAc(b1-4)]Gal(b1-4)Glc
# How it was run: as §1
# [38] = target: Neu5Ac(b2-6)Gal(b1-4)GlcNAc
# How it was run: as §1
# [39] = target: Neu5Gc(a2-6)Gal(b1-4)GlcNAc
# How it was run: as §1
# [40] = target: Neu5Gc(a2-8)Neu5Gc(a2-3)Gal(b1-4)GlcNAc
# How it was run: as §1
# [41] = target: Neu5Gc(a2-8)Neu5Gc(a2-3)Gal(b1-4)GlcNAc(b1-3)Gal(b1-4)GlcNAc
# How it was run: as §1
binder,measurement,setting,value
B1,glycan array binding signal (z-score),[1],2.91
same,glycan array binding signal (z-score),Fuc(a1-2)Gal(b1-3)GlcNAc,0.299
same,glycan array binding signal (z-score),[2],-0.965
same,glycan array binding signal (z-score),[3],0.247
same,glycan array binding signal (z-score),[4],0.533
same,glycan array binding signal (z-score),[5],-0.126
same,glycan array binding signal (z-score),[6],-0.592
same,glycan array binding signal (z-score),[7],0.699
same,glycan array binding signal (z-score),[8],0.43
same,glycan array binding signal (z-score),Gal(a1-3)Gal(b1-4)GlcNAc,-0.365
same,glycan array binding signal (z-score),[9],-1.06
same,glycan array binding signal (z-score),Gal(b1-3)GlcNAc,-0.257
same,glycan array binding signal (z-score),[10],0.452
same,glycan array binding signal (z-score),[11],0.151
same,glycan array binding signal (z-score),[12],6.69
same,glycan array binding signal (z-score),[13],2.23
same,glycan array binding signal (z-score),[14],-0.543
same,glycan array binding signal (z-score),Gal(b1-4)Glc,0.73
same,glycan array binding signal (z-score),[15],-0.349
same,glycan array binding signal (z-score),[16],0.984
same,glycan array binding signal (z-score),[17],2.2
same,glycan array binding signal (z-score),Gal3S(b1-3)GalNAc,-0.656
same,glycan array binding signal (z-score),[18],-0.212
same,glycan array binding signal (z-score),Glc(b1-6)Glc,-1.15
same,glycan array binding signal (z-score),[19],2.82
same,glycan array binding signal (z-score),[20],3.56
same,glycan array binding signal (z-score),[21],0.741
same,glycan array binding signal (z-score),[22],-1.11
same,glycan array binding signal (z-score),[23],-1.44
same,glycan array binding signal (z-score),[24],8.56
same,glycan array binding signal (z-score),[25],4.42
same,glycan array binding signal (z-score),Kdn(a2-3)Gal(b1-3)GalNAc,1.25
same,glycan array binding signal (z-score),[26],2.21
same,glycan array binding signal (z-score),MurNAc(b1-4)GlcNAc,-0.26
same,glycan array binding signal (z-score),Neu5Ac(a2-3)Gal(b1-4)Glc,0.49
same,glycan array binding signal (z-score),[27],-0.481
same,glycan array binding signal (z-score),[28],1.14
same,glycan array binding signal (z-score),[29],-0.599
same,glycan array binding signal (z-score),[30],2.35
same,glycan array binding signal (z-score),[31],-0.732
same,glycan array binding signal (z-score),[32],-0.125
same,glycan array binding signal (z-score),Neu5Ac(a2-3)GalNAc,0.096
same,glycan array binding signal (z-score),[33],-0.761
same,glycan array binding signal (z-score),[34],-0.322
same,glycan array binding signal (z-score),[35],0.619
same,glycan array binding signal (z-score),[36],0.198
same,glycan array binding signal (z-score),[37],1.71
same,glycan array binding signal (z-score),[38],0.512
same,glycan array binding signal (z-score),[39],0.437
same,glycan array binding signal (z-score),[40],2.17
same,glycan array binding signal (z-score),[41],0.317

# Reference: the supplement of paper PMC8728848
